Assay results taken from PubChem BioAssay (NCATS).
“And” between values parts separate entries of the source, which are not always exact repeats. Equal entries are not always repeated. Results filed as inconclusive are left out. Where a call stands in place of a potency, no number is given. A structure can be active in one record and inactive in another. The source made the active and inactive calls. The call rests on the fitted dose curve; in most records, active means well fitted curve in the direction sought with a large enough effect; inconclusive means small, poorly fitted or top-dose-only effect, or another doubt; inactive means no such curve, though single readings can be large; an effect the other way counts as inactive or inconclusive.

What was measured:
[1] = molecular target: Glutathione peroxidase 1 (Homo sapiens) (UniProt P07203); experiment: Primary qHTS Assay for Inhibitors of Recombinant Selenoprotein Glutathione Peroxidase 1 (GPX1) (AID 1845191); further: nearly all actives have a fitted effect of over 65% in size; further: potency means the concentration at half of the fitted maximal effect
Method in brief: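 NADPH consumption tracked by fluorescence at 340/450 nm between t=0 and t=15 min, room temperature. Final mix: 10 nM GPX1, 100 nM glutathione reductase, 1 mM GSH, 0.5 mM NADPH, 0.5 mM cumene hydroperoxide, 0.01% BSA; 30 min compound–enzyme preincubation.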

[2] = molecular target: Phospholipid hydroperoxide glutathione peroxidase GPX4 (Homo sapiens) (UniProt P36969); experiment: Primary qHTS Assay for Inhibitors of Recombinant Selenoprotein Glutathione Peroxidase 4 (GPX4) (AID 1845192); further: nearly all actives have a fitted effect of over 65% in size; on activity change, negative = inhibition: series mostly up to about 50 µM
Method in brief: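 NADPH consumption followed by fluorescence at 340/450 nm, t=0 and after 15 min at room temperature. Reaction started with cumene hydroperoxide (0.5 mM final) after 30 min compound–GPX4 preincubation; final 200 nM GPX4, 100 nM GR, 1 mM GSH, 0.5 mM NADPH.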

[3] = molecular target: Luciferin 4-monooxygenase (Photinus pyralis) (UniProt P08659); experiment: Primary firefly luciferase (FLuc) qHTS assay for identification of artifact compounds. (AID 1845220); further: nearly all actives have a fitted effect of over 60% in size; on activity change, negative = inhibition: series mostly up to about 54 µM
Method in brief: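 FLuc 10 nM; luciferin 10 uM; ATP 10 uM; Tris-acetate pH 7.6, Mg-acetate 10 mM; 15 min RT preincubation; 5 min reaction; luminescence.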

[4] = Primary fluorescence-based thiol-reactive (MSTI) qHTS assay for identification of artifact compounds. (AID 1845221); further: nearly all actives have a fitted effect of over 65% in size; further: potency means the concentration at half of the fitted maximal effect;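 on activity change, negative = thiol reactive: series mostly up to about 54 µM; thiol-reactive compounds lower the probe fluorescence signal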
Method in brief: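 Compounds were incubated 1 h at room temperature in the dark with the MSTI probe (4 uM) in PBS pH 7.4, 2% DMSO. Signals were normalized between Acetyl-MSTI and MSTI.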

[5] = tested on: Nanoluciferase (engineered Oplophorus gracilirostris luciferase); experiment: Primary Nanoluciferase (NLuc) qHTS assay for identification of artifact compounds. (AID 1845222);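 further: NLuc secreted into diluted conditioned medium of S16 cells; series mostly up to about 54 µM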
Method in brief: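 NLuc from S16 cell medium (1:55) plus test compounds, 15 min, room temperature. Luminescence after Nano-Glo (1:100) addition, 5 min.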

[6] = Primary redox qHTS assay for identification of artifact compounds. (AID 1845223)
Method in brief: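 Redox-cycling detection via DTT (250 uM final) oxidation coupled to Amplex Red (25 uM)/HRP (250 mU/mL) in HBSS. 15 min preincubation plus 30 min after DTT, room temperature. Ex/Em 525/598 nm; 4-parameter Hill fit against DMSO and 10 uM DA3003.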

Phospholipid hydroperoxide glutathione peroxidase GPX4 (Homo sapiens), sequence (P36969 whole entry, looked up): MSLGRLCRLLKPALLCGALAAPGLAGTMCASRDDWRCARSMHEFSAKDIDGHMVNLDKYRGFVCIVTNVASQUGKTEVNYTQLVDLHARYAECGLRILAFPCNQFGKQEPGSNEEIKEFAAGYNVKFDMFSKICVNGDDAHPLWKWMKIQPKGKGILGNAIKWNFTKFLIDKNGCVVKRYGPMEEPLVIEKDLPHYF
Glutathione peroxidase 1 (Homo sapiens), sequence (P07203 whole entry, looked up): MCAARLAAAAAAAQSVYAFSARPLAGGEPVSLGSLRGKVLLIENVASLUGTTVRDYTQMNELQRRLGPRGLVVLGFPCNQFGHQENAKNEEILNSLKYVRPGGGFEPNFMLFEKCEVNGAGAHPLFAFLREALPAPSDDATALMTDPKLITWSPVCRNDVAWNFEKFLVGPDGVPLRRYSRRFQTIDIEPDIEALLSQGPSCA

SMILES | Potency [1] | Potency [2] | Potency [3] | Potency [4] | Potency [5] | Potency [6] | activity, negative = inhibition [1] | activity change, negative = inhibition [2] | activity change, negative = inhibition [3] | activity change, negative = thiol reactive [4] | activity, negative = inhibition [5] | redox activity (% of DA3003) [6]
COc1ccc(-c2cnc3c(-c4cccc5ncccc45)cnn3c2)cc1 | inactive | inactive | inactive | inactive | inactive | inactive | – | – | – | – | – | –
CCOC(=O)c1cnc2ccc(-c3cncc(NS(=O)(=O)c4ccccc4)c3)cn12 | inactive | inactive | inactive | inactive | inactive | inactive | – | – | – | – | – | –
C/C=C(/C)C(=O)O[C@H]1[C@H](OC(=O)/C(C)=C\C)[C@@]23C(CC1(C)C)[C@]1(CCC4[C@@]5(C)CC[C@H](O[C@@H]6O[C@H](C(=O)O)[C@@H](O)[C@H](O[C@@H]7O[C@H](CO)[C@H](O)[C@H](O)[C@H]7O[C@@H]7O[C@@H](C)[C@H](O)[C@@H](O)[C@H]7O[C@@H]7OC[C@@H](O)[C@H](O)[C@H]7O)[C@H]6O[C@@H]6O[C@H](CO)[C@H](O)[C@H](O)[C@H]6O)C(C)(C)C5CC[C@@]4(C)[C@]1(C)C[C@H]2O)O[C@H]3O (stereo partly drawn) | – | – | – | – | – | – | -2.94% [at 9.52 µM] (inactive) | -2.35% [at 9.73 µM] (inactive) | 4.78% [at 11.6 µM] (inactive) | 718% [at 11.5 µM] (inactive) | 3.76% [at 11.6 µM] (inactive) | 13% [at 11.5 µM] (inactive)
COc1ccc2c(NC(=O)Nc3cccc(C(F)(F)F)n3)ccnc2c1 | inactive | inactive | inactive | inactive | inactive | inactive | – | – | – | – | – | –
COc1cc(NC(=O)c2cc(C3CC3)on2)c(OC)cc1Cl | inactive | inactive | inactive | inactive | inactive | inactive | – | – | – | – | – | –
COc1ccc(C2(CNC(=O)c3ccc(NC(=O)c4ccco4)cc3)CCOCC2)cc1 | inactive | inactive | inactive | inactive | inactive | inactive | – | – | – | – | – | –
CN1CCN(C(=O)CN[C@@H]2C[C@H]2c2ccc(OCc3ccccc3)cc2)CC1 | inactive | inactive | inactive | inactive | inactive | inactive | – | – | – | – | – | –
C=C(C)C(=O)OC1CC(CO)CCC/C(CO)=C/C2OC(=O)C(=C)C21 (stereo not drawn) | inactive | inactive | inactive | inactive | inactive | inactive | – | – | – | – | – | –
C#CCCCn1cc(-c2cccc3c2N[C@H](C)CC(=O)N3)cn1 | inactive | inactive | inactive | inactive | inactive | inactive | – | – | – | – | – | –
CC(=O)C1=CCC2C3CC=C4CC(O)CC(O)C4(C)C3C(O)CC12C (stereo not drawn) | inactive | inactive | inactive | inactive | inactive | inactive | – | – | – | – | – | –
O=C(N[C@H]1CCC[C@H](CO)C1)C1CCN(c2nc3cc(Cl)c(-c4ccc(Cl)cc4)cc3o2)CC1 | inactive | inactive | inactive | inactive | inactive | inactive | – | – | – | – | – | –
COc1cc(/C=N\NC(=O)c2ccc3c(c2)OCO3)ccc1OCc1ccccc1 | inactive | inactive | inactive | inactive | inactive | inactive | – | – | – | – | – | –
COc1cc(-c2nc(N[C@H](CO)Cc3ccccc3)ccc2C(=O)NCCOc2ccccc2)cc(OC)c1OC | inactive | inactive | inactive | inactive | inactive | inactive | – | – | – | – | – | –
CCCCCCCCn1cc(CN(CC)CC)c2cc(-c3cnc(N)nc3)ccc21 | inactive | inactive | inactive | inactive | inactive | inactive | – | – | – | – | – | –
C/C=C/C1=CC2=C(CO1)C(=O)C(C)(OC(=O)c1c(C)cc(O)cc1OC)C(O)C2 (stereo not drawn) | inactive | inactive | inactive | inactive | inactive | inactive | – | – | – | – | – | –
COC(=O)CC[C@@H](C)C1CCC2C3CCC4C[C@H](OC(C)=O)CCC4(C)C3C[C@H](O)C21C (stereo partly drawn) | inactive | inactive | inactive | inactive | inactive | inactive | – | – | – | – | – | –
CC(C)n1cnc2c(-c3cnc(N)nc3)nc(N3CCOCC3)nc21 | inactive | inactive | inactive | inactive | inactive | inactive | – | – | – | – | – | –
COc1ccc(-c2csc(NC(=O)[C@H]3CCCCN3S(=O)(=O)c3ccc(C)cc3)n2)cc1 | inactive | inactive | inactive | inactive | inactive | inactive | – | – | – | – | – | –
O=C(NCc1ccccc1-c1ccccc1C(=O)NCCc1ccccn1)OCc1ccccc1 | inactive | inactive | inactive | inactive | inactive | inactive | – | – | – | – | – | –
Cn1cc(-c2ccc3c(c2)CCN3C(=O)Cc2cccc(C(F)(F)F)c2)c2c(N)ncnc21 | inactive and 18.3 µM (active) | inactive | inactive | 29.9 µM (active) | inactive | inactive | – | – | – | – | – | –
C[C@@H](O[C@H]1OCCN(Cc2nn(P(=O)(O)O)c(=O)[nH]2)[C@H]1c1ccc(F)cc1)c1cc(C(F)(F)F)cc(C(F)(F)F)c1 | inactive | inactive | inactive | inactive | inactive | inactive | – | – | – | – | – | –
COC1=CC(=O)C=C(C)C12Oc1c(Cl)c(OC)cc(OC)c1C2=O (stereo not drawn) | inactive | inactive | inactive | inactive | inactive | inactive | – | – | – | – | – | –
COCCCNC(=O)c1ccc(Cn2c(=O)c3ccccc3n(Cc3ccc(C(C)C)cc3)c2=O)cc1 | inactive | inactive | inactive | inactive | inactive | inactive | – | – | – | – | – | –
